Experimental data taken from PubChem BioAssay AID1894 (NMMLSC, 2009).
Out of some 5,900 compounds screened, about 100 (1.7%) were called active.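 Rule for the calls: active = binding response below 72% of control, or above a set upper limit, though filed actives all read lower; inactive = the rest.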 Only a selection was taken, and actives are over-represented in it overall.

Target: Mitogen-activated protein kinase kinase kinase 3 (Homo sapiens) (UniProt Q99759)
Experiment: MEKK3 wild-type PB1 binding to MEK5, inhibitors, confirmation, biochemical, bead multiplex flow cytometry, single concentration, wildtype (AID 1894);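 note: 100% = DMSO only wells and 0% = binding blocked by excess unlabeled MEK5; lower values mean stronger disruption of MEK5 binding to MEKK3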
Details: Alexa488-MEK5 binding to MEKK3, at 10 µM, active compounds read low

Chain of Mitogen-activated protein kinase kinase kinase 3 (Homo sapiens) (Q99759 whole entry, looked up): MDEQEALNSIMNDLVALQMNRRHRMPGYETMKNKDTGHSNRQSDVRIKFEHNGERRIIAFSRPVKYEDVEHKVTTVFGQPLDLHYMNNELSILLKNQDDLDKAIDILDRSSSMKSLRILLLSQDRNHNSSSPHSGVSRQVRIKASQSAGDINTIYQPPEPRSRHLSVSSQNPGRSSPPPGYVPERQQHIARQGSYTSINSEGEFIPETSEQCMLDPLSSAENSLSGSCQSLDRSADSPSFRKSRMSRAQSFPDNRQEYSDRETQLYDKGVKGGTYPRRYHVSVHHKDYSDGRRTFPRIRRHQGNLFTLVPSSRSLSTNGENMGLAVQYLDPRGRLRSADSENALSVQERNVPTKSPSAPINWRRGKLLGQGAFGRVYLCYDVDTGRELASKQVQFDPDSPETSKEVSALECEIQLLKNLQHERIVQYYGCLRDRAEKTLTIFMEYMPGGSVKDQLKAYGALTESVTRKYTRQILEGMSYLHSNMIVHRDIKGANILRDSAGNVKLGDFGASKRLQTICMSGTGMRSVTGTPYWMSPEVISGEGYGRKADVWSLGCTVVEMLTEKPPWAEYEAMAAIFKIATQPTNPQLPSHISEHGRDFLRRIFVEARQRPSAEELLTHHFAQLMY

Binding response (% of control), inactive:
Cc1c(S(=O)(=O)NCc2ccccc2)c(=O)n(C)c(=O)n1C 101%, c1ccc(CN2CCC(N=C3NN=C(c4ccc5c(c4)OCCO5)CS3)CC2)cc1 117%, CCCN(CCC)c1nc2c(C)cccn2c(=O)c1/C=C1/SC(=S)N(Cc2ccco2)C1=O 86%, CC1(C)OC(=O)N2CCc3ccccc3C21C (stereo unspecified) 104%, c1ccc(Nc2nc(N3CCOCC3)c3ccccc3n2)cc1 106%, CCn1c(NC(=O)c2ccccc2)c(-c2cccs2)c(=O)c2ccccc21 101%, CCOc1cc(C(=O)OCC(=O)Nc2cccc(C)c2)ccc1OCC(=O)N1CCOCC1 106%, CCOC(=O)C(NS(=O)(=O)c1ccc(C)cc1)(C(F)(F)F)P(=O)(OCC(C)C)OCC(C)C (stereo unspecified) 94%, CCN1CCN(c2ccc(S(=O)(=O)N3CCCCC3)cc2NC(=O)Cc2c(Cl)cccc2Cl)CC1 104%, O=C1C=CC(=O)N1c1ccc(N2CCCCC2)cc1 100%, CC(C)CC(=O)NC(=S)NCc1ccccc1 99%, O=C(c1ccco1)N1CCN(c2cccc(Cl)c2)CC1 100%, Cn1c2ccccc2c(=O)c2c(=O)n(Cc3ccco3)c(COc3ccccc3)nc21 100%, CCOC(=O)CN(C)S(=O)(=O)c1ccc(-c2cc(C(=O)OC)sc2C(F)(F)F)cc1 103%, COc1ccc(CCn2c(NN=C3CCCC3)nc3c2c(=O)[nH]c(=O)n3C)cc1 106%, CCCCN1C(=O)/C(=C(/C#N)C(N)=O)c2ccccc21 99%, N=C1/C(=C/c2cccn2-c2cccc([N+](=O)[O-])c2)C(=O)N=C2SC=CN12 100%, Cn1c(C(=O)NCCCN2CCCCC2)cc2sccc21 109%, CCOc1cc(C2C(C(=O)OC)=CN(C3CCCC3)C=C2C(=O)OC)cc(Br)c1O 109%, COC(=O)C1=NN(c2ccccc2)C2C(=O)N(c3ccccc3OC)C(=O)C12 (stereo unspecified) 103%, COc1cc(-c2nnc(Cn3cc(C(F)(F)F)ccc3=O)o2)cc(OC)c1OC 102%, CNC(=O)/C(=C\C=C\c1ccccc1)NC(=O)c1ccc([N+](=O)[O-])cc1 107%, Cc1ccc(C(=O)N/C(=C/c2ccco2)C(=O)NCCc2c[nH]c3ccccc23)cc1C 105%, Cc1c(CN2CCC(CO)(CCOc3ccccc3)CC2)[nH]c2ccc(Cl)cc12 112%, Cc1c(-c2ccccc2)cn2c1-c1ccc(C)n1CC2 93%, CCOc1nnc(C)c2c(C)n(-c3cccc(Cl)c3)nc12 91%, Cc1onc(-c2ccccc2Cl)c1C(=O)OCC(=O)c1ccccc1 100%, O=C(c1ccc(Br)o1)N(c1ccccn1)C1CCCCC1 98%, Cc1noc(C)c1S(=O)(=O)N(C)Cc1ccccc1 103%, O=c1c2ccccc2c(-c2ccccc2)nn1Cc1ccccc1 97%, Cc1cccc(OCCNC(=O)CSc2ccc(C(F)(F)F)cc2[N+](=O)[O-])c1 104%
